# Test results as given in PMC7862700, “An all-to-all approach to the identification of sequence-specific readers for epigenetic DNA modifications on cytosine”.
# Experiments:
# Assay in all cases: DAPPL (digital affinity profiling via proximity ligation, sequencing); 10 mM Tris-HCl pH 7.5, 50 mM NaCl, 1 mM DTT, 4% glycerol, room temperature, 30 min; GST-TFs on glutathione beads, 16-mer random dsDNA library, 0.1% formaldehyde crosslink after washing; high values mean tight binding
# FEV = target: T1, FEV (Homo sapiens, UniProt Q99581 1-238); conditions: protein: recombinant; tags: N-terminal GST; dsDNA, one strand shown
# T1 sequence: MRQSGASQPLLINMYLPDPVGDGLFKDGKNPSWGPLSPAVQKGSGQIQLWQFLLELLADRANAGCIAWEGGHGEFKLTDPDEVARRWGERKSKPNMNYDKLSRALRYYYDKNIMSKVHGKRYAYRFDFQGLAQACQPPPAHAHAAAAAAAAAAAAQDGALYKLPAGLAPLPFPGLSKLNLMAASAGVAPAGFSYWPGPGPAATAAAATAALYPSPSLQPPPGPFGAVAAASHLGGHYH
# How it was run: (§1)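 Sequencing on an Illumina NextSeq500 followed washing, crosslinking with 0.1% formaldehyde, proximity ligation (BsaI/T4 ligase, 1 h, 37 °C) and PCR amplification of pools that had been incubated for 30 min at room temperature with 200 nmole of a random double-stranded 16-mer DNA library in Tris/NaCl/DTT/glycerol buffer. Each pool held DNA-barcoded human transcription factors, expressed in yeast as GST fusions and captured on glutathione beads, plus a tag-only sample. Binding signal is a hexamer's read frequency for a factor divided by its frequency in the tag-only sample.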
# ETV5 = ETV5 (Homo sapiens, UniProt P41161 1-510); conditions: protein: recombinant; tags: N-terminal GST; dsDNA, one strand shown
# Chain of ETV5 (P41161 whole entry): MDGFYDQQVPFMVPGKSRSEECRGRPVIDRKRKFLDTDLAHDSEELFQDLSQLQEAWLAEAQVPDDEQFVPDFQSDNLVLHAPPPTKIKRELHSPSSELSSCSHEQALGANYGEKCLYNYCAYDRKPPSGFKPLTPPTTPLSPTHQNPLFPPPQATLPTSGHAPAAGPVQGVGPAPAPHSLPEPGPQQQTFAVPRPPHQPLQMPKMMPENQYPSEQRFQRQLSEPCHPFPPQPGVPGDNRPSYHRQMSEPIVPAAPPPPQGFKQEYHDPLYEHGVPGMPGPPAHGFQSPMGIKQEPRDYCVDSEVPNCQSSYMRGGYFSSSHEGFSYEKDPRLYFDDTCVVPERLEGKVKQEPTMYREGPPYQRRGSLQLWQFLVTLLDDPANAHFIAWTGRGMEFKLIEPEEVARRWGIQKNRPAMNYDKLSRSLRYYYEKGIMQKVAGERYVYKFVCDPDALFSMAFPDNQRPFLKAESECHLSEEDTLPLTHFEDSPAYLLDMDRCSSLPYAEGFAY
# How it was run: as §1
# HSF1 = HSF1 (Homo sapiens, UniProt Q00613 1-529); conditions: protein: recombinant; tags: N-terminal GST; chain copies: 3; dsDNA, one strand shown
# Chain of HSF1 (Q00613 whole entry): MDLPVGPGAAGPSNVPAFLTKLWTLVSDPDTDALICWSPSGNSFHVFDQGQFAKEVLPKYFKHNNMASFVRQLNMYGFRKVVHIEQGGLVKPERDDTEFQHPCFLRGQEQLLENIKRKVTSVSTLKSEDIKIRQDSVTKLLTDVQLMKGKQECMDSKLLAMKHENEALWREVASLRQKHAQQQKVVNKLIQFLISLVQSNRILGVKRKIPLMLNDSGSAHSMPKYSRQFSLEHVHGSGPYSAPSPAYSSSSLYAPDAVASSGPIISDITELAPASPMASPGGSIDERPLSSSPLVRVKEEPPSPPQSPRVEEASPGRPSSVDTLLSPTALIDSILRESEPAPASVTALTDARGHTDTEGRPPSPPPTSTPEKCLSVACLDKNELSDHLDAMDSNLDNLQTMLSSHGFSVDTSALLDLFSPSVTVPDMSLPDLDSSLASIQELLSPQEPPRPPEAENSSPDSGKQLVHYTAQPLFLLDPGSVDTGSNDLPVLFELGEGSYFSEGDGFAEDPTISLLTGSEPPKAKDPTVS
# How it was run: as §1
# SPIC = target: T2, SPIC (Homo sapiens, UniProt Q8N5J4 1-248); conditions: protein: recombinant; tags: N-terminal GST; dsDNA, one strand shown
# T2 sequence: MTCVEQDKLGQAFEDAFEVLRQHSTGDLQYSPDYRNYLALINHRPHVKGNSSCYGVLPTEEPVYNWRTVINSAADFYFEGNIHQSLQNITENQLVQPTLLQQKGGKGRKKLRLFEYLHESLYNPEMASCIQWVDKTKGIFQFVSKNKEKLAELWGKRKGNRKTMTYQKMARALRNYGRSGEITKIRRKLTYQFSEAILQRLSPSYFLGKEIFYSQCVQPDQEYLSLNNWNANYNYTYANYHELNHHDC
# How it was run: as §1
# ELF4 = ELF4 (Homo sapiens, UniProt Q99607 1-663); conditions: protein: recombinant; tags: N-terminal GST; dsDNA, one strand shown
# Chain of ELF4 (Q99607 whole entry): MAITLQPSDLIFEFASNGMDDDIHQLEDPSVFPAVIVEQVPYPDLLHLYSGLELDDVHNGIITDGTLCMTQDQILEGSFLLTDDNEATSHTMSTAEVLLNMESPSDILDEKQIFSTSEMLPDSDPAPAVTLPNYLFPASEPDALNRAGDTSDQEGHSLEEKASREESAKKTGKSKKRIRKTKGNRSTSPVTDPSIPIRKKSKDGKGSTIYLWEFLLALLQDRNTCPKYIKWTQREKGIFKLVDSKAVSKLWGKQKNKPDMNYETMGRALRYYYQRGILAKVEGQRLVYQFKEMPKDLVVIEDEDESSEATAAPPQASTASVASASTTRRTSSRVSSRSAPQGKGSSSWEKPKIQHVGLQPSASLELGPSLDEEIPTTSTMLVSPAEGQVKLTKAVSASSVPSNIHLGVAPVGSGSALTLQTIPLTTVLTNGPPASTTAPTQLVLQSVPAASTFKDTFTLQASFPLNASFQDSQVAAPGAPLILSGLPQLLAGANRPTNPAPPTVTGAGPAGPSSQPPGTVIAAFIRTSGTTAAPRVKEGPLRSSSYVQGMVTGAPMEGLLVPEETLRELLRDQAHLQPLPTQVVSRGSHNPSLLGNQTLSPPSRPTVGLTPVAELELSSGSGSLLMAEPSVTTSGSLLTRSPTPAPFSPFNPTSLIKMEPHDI
# How it was run: as §1
# ELK4 = target: T3, ELK4 (Homo sapiens, UniProt P28324-2 1-405); conditions: protein: recombinant; tags: N-terminal GST; dsDNA, one strand shown
# T3 sequence: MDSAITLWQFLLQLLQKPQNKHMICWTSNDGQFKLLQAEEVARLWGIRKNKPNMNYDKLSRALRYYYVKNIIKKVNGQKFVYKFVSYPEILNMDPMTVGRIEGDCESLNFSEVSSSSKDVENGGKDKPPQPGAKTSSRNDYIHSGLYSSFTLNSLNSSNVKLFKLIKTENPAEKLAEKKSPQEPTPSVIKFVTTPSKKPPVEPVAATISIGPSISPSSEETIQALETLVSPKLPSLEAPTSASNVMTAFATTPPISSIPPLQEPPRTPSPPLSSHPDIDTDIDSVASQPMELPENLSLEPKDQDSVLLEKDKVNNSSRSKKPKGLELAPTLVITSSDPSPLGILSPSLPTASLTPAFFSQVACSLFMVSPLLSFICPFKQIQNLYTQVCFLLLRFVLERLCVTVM
# How it was run: as §1
# ETV2 = target: T4, ETV2 (Homo sapiens, UniProt O00321 1-342); conditions: protein: recombinant; tags: N-terminal GST; dsDNA, one strand shown
# T4 sequence: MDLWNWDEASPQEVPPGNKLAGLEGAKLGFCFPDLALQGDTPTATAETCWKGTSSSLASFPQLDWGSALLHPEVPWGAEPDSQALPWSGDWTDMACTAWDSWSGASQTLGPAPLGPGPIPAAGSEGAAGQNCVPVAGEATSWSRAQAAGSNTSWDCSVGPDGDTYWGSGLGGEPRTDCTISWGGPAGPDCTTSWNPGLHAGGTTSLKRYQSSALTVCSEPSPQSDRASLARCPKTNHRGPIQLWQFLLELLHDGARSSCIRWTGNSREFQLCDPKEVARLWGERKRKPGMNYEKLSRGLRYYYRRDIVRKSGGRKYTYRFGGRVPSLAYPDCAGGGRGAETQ
# How it was run: as §1
# ELF3 = target: T5, ELF3 (Homo sapiens, UniProt P78545 1-371); conditions: protein: recombinant; tags: N-terminal GST; dsDNA, one strand shown
# T5 sequence: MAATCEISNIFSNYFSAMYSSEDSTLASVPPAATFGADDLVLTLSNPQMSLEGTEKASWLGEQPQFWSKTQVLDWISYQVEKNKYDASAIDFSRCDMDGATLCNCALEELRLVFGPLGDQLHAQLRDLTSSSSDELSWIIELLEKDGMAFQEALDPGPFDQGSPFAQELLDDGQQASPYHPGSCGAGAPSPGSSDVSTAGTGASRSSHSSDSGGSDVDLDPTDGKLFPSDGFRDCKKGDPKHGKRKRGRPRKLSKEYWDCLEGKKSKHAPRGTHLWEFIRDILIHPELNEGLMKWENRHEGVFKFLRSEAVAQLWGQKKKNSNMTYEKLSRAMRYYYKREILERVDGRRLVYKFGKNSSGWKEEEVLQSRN
# How it was run: as §1
# ETV1 = ETV1 (Homo sapiens, UniProt P50549 1-477); conditions: protein: recombinant; tags: N-terminal GST; dsDNA, one strand shown
# Chain of ETV1 (P50549 whole entry): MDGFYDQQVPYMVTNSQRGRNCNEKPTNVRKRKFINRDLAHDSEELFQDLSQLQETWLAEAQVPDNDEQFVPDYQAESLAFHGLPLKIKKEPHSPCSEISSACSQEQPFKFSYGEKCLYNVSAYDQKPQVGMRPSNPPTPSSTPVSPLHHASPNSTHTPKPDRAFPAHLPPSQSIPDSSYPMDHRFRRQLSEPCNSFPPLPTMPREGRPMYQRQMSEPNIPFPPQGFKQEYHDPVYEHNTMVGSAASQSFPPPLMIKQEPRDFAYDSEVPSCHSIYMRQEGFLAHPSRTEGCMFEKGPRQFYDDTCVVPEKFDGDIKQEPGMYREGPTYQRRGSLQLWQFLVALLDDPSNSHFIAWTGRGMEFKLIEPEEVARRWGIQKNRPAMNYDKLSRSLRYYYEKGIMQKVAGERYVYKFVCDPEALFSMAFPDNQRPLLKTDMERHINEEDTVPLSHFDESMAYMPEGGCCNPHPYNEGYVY
# How it was run: as §1
# ERF = target: T6, ERF (Homo sapiens, UniProt P50548 1-548); conditions: protein: recombinant; tags: N-terminal GST; dsDNA, one strand shown
# T6 sequence: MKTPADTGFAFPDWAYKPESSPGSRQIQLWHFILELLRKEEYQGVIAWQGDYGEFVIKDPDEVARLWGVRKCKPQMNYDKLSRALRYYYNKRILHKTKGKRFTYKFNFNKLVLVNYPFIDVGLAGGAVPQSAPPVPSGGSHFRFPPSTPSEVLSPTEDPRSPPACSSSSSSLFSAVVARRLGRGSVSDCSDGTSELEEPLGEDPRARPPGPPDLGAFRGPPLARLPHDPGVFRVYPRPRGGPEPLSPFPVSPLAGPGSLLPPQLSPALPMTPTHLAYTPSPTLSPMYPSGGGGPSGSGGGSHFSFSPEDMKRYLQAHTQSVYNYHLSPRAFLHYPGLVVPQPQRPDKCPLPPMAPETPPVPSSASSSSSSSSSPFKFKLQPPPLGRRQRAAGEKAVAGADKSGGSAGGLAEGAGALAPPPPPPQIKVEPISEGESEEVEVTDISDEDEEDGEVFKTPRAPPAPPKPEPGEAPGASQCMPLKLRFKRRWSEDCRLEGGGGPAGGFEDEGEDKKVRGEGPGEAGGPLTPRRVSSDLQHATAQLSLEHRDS
# How it was run: as §1
# ETV3L = target: T7, ETV3L (Homo sapiens, UniProt Q6ZN32 1-361); conditions: protein: recombinant; tags: N-terminal GST; dsDNA, one strand shown
# T7 sequence: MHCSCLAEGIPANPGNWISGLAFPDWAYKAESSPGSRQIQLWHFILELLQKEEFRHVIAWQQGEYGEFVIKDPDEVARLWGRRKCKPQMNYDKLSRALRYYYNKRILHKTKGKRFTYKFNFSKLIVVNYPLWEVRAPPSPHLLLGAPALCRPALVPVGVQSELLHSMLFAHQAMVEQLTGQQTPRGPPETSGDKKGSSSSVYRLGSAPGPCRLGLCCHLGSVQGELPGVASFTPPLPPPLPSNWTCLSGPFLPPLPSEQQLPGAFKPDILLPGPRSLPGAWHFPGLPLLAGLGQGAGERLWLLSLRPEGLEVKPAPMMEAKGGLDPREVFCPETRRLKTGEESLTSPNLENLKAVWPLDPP
# How it was run: as §1
# ETS2 = target: T8, ETS2 (Homo sapiens, UniProt P15036 1-469); conditions: protein: recombinant; tags: N-terminal GST; dsDNA, one strand shown
# T8 sequence: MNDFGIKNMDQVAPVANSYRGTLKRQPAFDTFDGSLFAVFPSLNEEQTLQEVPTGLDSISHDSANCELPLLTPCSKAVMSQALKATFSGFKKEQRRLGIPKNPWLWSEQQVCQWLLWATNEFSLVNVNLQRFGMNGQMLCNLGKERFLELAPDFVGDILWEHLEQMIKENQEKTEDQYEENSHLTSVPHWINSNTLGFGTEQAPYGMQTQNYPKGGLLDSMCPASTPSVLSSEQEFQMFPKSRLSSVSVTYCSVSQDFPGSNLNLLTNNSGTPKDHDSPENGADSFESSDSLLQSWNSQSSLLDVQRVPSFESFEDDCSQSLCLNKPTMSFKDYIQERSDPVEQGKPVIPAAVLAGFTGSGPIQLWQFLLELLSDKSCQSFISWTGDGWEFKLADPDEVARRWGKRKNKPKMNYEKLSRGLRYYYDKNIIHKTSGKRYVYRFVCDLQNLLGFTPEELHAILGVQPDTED
# How it was run: as §1
# SPDEF = target: T9, SPDEF (Homo sapiens, UniProt O95238 1-335); conditions: protein: recombinant; tags: N-terminal GST; dsDNA, one strand shown
# T9 sequence: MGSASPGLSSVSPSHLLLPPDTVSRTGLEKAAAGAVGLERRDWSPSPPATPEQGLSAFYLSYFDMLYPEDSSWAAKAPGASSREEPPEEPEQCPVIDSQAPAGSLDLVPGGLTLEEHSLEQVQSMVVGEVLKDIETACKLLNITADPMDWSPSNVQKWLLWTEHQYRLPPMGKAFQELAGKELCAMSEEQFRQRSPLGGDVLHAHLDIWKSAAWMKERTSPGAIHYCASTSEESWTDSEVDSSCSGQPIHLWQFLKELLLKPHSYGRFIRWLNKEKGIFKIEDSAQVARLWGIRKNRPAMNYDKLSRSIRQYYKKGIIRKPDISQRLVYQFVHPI
# How it was run: as §1
# ETV7 = target: T10, ETV7 (Homo sapiens, UniProt Q9Y603 1-341); conditions: protein: recombinant; tags: N-terminal GST; dsDNA, one strand shown
# T10 sequence: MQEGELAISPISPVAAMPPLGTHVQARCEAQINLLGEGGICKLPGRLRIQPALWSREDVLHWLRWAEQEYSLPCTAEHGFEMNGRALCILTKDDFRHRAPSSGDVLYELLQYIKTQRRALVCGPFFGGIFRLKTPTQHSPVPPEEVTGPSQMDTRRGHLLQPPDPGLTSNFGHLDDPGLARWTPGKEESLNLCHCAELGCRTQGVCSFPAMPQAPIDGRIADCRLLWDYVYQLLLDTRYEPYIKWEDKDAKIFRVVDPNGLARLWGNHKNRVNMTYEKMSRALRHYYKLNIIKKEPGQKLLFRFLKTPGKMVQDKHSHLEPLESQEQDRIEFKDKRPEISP
# How it was run: as §1
# ELF5 = target: T11, ELF5 (Homo sapiens, UniProt Q9UKW6-2 1-255); conditions: protein: recombinant; tags: N-terminal GST; dsDNA, one strand shown
# T11 sequence: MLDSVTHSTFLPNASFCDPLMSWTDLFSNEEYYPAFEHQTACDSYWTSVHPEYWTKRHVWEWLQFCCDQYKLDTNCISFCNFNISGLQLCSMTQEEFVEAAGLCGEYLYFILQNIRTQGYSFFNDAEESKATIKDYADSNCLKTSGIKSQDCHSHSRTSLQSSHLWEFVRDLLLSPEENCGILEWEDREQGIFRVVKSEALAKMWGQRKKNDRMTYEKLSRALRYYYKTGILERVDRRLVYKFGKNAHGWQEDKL
# How it was run: as §1
# ETV3 = target: T12, ETV3 (Homo sapiens, UniProt P41162-2 1-143); conditions: protein: recombinant; tags: N-terminal GST; dsDNA, one strand shown
# T12 sequence: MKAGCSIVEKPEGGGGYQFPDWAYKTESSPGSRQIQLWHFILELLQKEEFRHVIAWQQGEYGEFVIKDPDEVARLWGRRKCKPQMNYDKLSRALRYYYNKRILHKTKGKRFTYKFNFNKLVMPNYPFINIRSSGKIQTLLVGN
# How it was run: as §1
# ETV6 = ETV6 (Homo sapiens, UniProt P41212 1-452); conditions: protein: recombinant; tags: N-terminal GST; dsDNA, one strand shown
# Chain of ETV6 (P41212 whole entry): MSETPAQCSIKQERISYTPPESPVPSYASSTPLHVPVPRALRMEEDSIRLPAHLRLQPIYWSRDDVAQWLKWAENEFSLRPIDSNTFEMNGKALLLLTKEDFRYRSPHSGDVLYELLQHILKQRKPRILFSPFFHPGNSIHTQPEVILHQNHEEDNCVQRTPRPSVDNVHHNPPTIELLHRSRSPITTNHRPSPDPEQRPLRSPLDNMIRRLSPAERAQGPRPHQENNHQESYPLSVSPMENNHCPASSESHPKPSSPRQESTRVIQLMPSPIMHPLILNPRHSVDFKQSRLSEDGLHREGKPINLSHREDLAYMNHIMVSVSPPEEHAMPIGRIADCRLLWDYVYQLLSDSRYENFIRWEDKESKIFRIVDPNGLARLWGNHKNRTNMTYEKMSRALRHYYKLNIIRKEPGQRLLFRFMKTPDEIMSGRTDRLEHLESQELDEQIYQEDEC
# How it was run: as §1
sequence,measurement,setting,value
TAGGAA,binding signal,FEV,"1.06 fold enrichment (6-mer frequency, TF over GST control)"
same,binding signal,ETV5,"1.19 fold enrichment (6-mer frequency, TF over GST control)"
same,binding signal,HSF1,"1.11 fold enrichment (6-mer frequency, TF over GST control)"
same,binding signal,SPIC,"1.27 fold enrichment (6-mer frequency, TF over GST control)"
same,binding signal,ELF4,"1.09 fold enrichment (6-mer frequency, TF over GST control)"
same,binding signal,ELK4,"1.01 fold enrichment (6-mer frequency, TF over GST control)"
same,binding signal,ETV2,"1.2 fold enrichment (6-mer frequency, TF over GST control)"
same,binding signal,ELF3,"1.2 fold enrichment (6-mer frequency, TF over GST control)"
same,binding signal,ETV1,"1.13 fold enrichment (6-mer frequency, TF over GST control)"
same,binding signal,ERF,"1.17 fold enrichment (6-mer frequency, TF over GST control)"
same,binding signal,ETV3L,"1.15 fold enrichment (6-mer frequency, TF over GST control)"
same,binding signal,ETS2,"1.19 fold enrichment (6-mer frequency, TF over GST control)"
same,binding signal,SPDEF,"1.11 fold enrichment (6-mer frequency, TF over GST control)"
same,binding signal,ETV7,"1.04 fold enrichment (6-mer frequency, TF over GST control)"
same,binding signal,ELF5,"1.29 fold enrichment (6-mer frequency, TF over GST control)"
same,binding signal,ETV3,"1.22 fold enrichment (6-mer frequency, TF over GST control)"
same,binding signal,ETV6,"1.37 fold enrichment (6-mer frequency, TF over GST control)"
